Assay outcomes: PubChem, National Center for Advancing Translational Sciences (NCATS)
An excerpt weighted towards active compounds, which were near 18% of everything screened.
TDP1 cell CPT – growth inhibition of DT40 Tdp1-/-;hTDP1 cells with camptothecin (screen for TDP1 inhibitors). chicken DT40 Tdp1-/-;hTDP1 cells + 20 nM CPT, ATP luminescence, 48 h. Potency, µM (highest dose often 46.2 µM), for inactives: at the highest dose activity change, negative = growth inhibition, most hits filed as inhibitors. hit rate 12% among 420,000. AID 686979; also: potency is read from the fitted curve at half-maximal effect; nearly all actives have a fitted effect of over 55% in size
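Cell growth measured by CellTiter-Glo luminescence after a minimum 48 h, 37 C compound exposure with 20 nM CPT in Tdp1-knockout DT40 cells stably expressing hTDP1, seeded 400/well; qHTS titration format.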
TDP1 cell noCPT – qHTS for Inhibitors of human tyrosyl-DNA phosphodiesterase 1 (TDP1): qHTS in cells in absence of CPT; hit rate 15% among 420,000; Potency, µM (top dose mostly 46.2 µM), for inactives: at the highest dose activity change, negative = growth inhibition, actives largely listed as inhibitors; DT40 Tdp1-/- hTDP1 cells, no CPT, ATP luminescence, 48 h; also: potency is read from the fitted curve at half-maximal effect; nearly all actives have a fitted effect of over 55% in size
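Chicken DT40 Tdp1-/- cells complemented with human TDP1, screened without camptothecin (DMSO vehicle only), 400 cells/well. Compounds pin-transferred, cells incubated at 37 °C for at least 48 hr. Growth read as ATP-dependent luminescence (CellTiter-Glo, 30 min at RT).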
LDHA inh – inhibitors of human lactate dehydrogenase A; AID 1347041; P00338; hit rate 0.15% among 480,000; activity change, % (values are at about 110 or 230 µM); purified LDHA, NADH/diaphorase-resazurin fluorescence; active compounds read low; in the data active = activity change below about -30%; inconclusive = mostly about -25% to -30%;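 also: plate controls were DMSO wells for no effect and wells without enzyme for full effect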
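Resorufin fluorescence (ex540/em590), read at 0 and 20 min after diaphorase/resazurin addition, reports the NADH left after a 5 min room-temperature reaction of 2 nM human LDH5 with 0.06 mM NADH and 0.2 mM pyruvate.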
RORg inh – inhibitors of mouse ROR gamma transcriptional activity. P51450. Drosophila S2 Gal4-RORgamma UAS-luciferase reporter, 20 h. Potency, µM (series often up to 53.6 µM), for the others: at the highest dose activity change, negative = inhibition, hits mostly inhibitors. hit rate 5.4% among 310,000. AID 2551; also: potency is read from the fitted curve at half-maximal effect; nearly all actives have a fitted effect of over 60% in size
Target sequence (P51450 whole entry, looked up, the tested form may be a part): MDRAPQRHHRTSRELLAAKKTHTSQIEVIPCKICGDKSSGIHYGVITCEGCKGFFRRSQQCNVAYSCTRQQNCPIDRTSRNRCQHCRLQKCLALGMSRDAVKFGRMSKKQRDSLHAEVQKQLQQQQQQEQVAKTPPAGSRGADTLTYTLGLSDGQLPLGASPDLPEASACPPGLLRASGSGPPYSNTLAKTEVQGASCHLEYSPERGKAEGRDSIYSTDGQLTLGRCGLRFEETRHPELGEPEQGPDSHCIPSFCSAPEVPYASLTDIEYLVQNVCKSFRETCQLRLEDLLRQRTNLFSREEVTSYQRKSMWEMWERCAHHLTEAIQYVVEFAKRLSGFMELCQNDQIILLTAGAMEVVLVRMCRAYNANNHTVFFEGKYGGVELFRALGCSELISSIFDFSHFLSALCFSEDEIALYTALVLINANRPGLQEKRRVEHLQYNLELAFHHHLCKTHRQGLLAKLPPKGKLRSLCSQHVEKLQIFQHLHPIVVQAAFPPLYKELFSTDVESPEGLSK
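A Gal4/UAS one-hybrid system in insect cells: metallothionein-promoter Gal4–ROR gamma fusion plus Photinus luciferase reporter. Copper sulfate 700 uM final, 20 hr ambient incubation, luminescent detection after 10 min with reagent.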
IL-1B inflam inh – inflammasome signaling inhibition, IL-1 beta readout | THP-1 LPS/ATP IL-1B secretion, AlphaLISA, 16 h; active compounds read low | activity change, % at 57.5 µM | hit rate 4.7% among 360,000 | AID 743279; in the data active = activity change below about -50%; inconclusive = mostly about -30% to -49%
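THP-1 cells pretreated 1 hr with compounds (up to 57.5 uM final), then stimulated with LPS (250 ng/mL final) plus ATP (1.25 mM final); secreted IL-1B measured by AlphaLISA after 16 hr, decreased signal indicating inhibition.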
Gal4-VP16 FLuc – Gal4-VP16 reporter inhibition counter-screen. Drosophila S2 Gal4-VP16 UAS-luciferase, luminescence, 20 h. AID 2546. Potency, µM (series often up to 53.6 µM), for inactives: at the top dose activity, negative = inhibition, actives largely listed as inhibitors. hit rate 3.5% among 310,000;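 also: Gal4-VP16 expression switched on by copper sulfate through the metallothionein promoter; potency is read from the fitted curve at half-maximal effect; nearly all actives have a fitted effect of over 50% in size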
Active calls of the source: *; ? = inconclusive; nt = no result given. Unless noted, calls follow the shape of the dose curve; as a rule, active = well fitted curve in the direction sought with a large enough effect; inconclusive = small, poorly fitted or top-dose-only effect, or another doubt; inactive = no such curve, though single readings can be large; an effect the other way counts as inactive or inconclusive. Unless noted, % is scaled to controls: 0 for no effect and ±100 for the full control effect.

SMILES	TDP1 cell CPT	TDP1 cell noCPT	LDHA inh	RORg inh	IL-1B inflam inh	Gal4-VP16 FLuc
O=C(Nc1cccnc1)c1nn(C2CCS(=O)(=O)C2)c2c1CCCC2 (stereo unspecified)	nt	nt	-5	nt	nt	nt
COc1ccc(-c2cc(=O)oc3cc(OCC(=O)N4CCOCC4)ccc23)cc1	8%	-1%	-7	-15%	-9	-12%
CC(C)n1nc(C(=O)Nc2ccc3ccccc3n2)c2ccccc2c1=O	nt	nt	8	nt	nt	nt
CCOC(=O)c1ccc(S(=O)(=O)N2CCCC2c2cccn2C)cc1 (stereo unspecified)	nt	nt	5	nt	nt	nt
CC(C)Cn1cnc2c1c(=O)n(CC(=O)NCc1ccc(Cl)cc1)c(=O)n2Cc1ccccc1	nt	nt	11	nt	nt	nt
COc1cccc(C(=O)Nc2nc3ccccc3[nH]2)c1	-23%	?	3	4µM*	-19	10µM*
CC1(C)CC2CC(C)(CN2S(=O)(=O)c2cccc(C(N)=O)c2)C1 (stereo unspecified)	-30%	?	0	nt	6	nt
ON=C1c2ccccc2-c2ccc(O)cc21	?	-13%	0	nt	?	nt
O=C1C(c2ccc(C(F)(F)F)cc2)=C(NC2CCCCCC2)c2ccccc21	nt	nt	5	nt	nt	nt
Cc1cc(Br)cn2c(Cc3ccsc3)c(C(C)(C)C)nc12	?	26µM*	11	nt	12	nt
COc1cccc(/C=N/NC(=S)NC2CC3CC2C2C=CCC32)c1O (stereo unspecified)	?	29µM*	4	8.9µM*	nt	?
NC(=O)c1ccccc1NCC(=O)Nc1ccc(OC(F)(F)F)cc1	nt	nt	7	nt	nt	nt
CC1(C)CC2CC(C)(CN2S(=O)(=O)c2ccc(C(=O)Nc3cc(S(=O)(=O)N4CCOCC4)ccc3Cl)cc2)C1 (stereo unspecified)	3.3µM*	2.9µM*	-3	?	48	-10%
CCc1ccc(CN2CCC(Oc3cc(C(=O)NC4CC4)ccc3OC)CC2)cc1	-32%	15µM*	-2	nt	-4	nt
Cc1cc(C(=O)COC(=O)c2ccc(O)cc2)c(C)n1CCc1ccc(F)cc1	0%	-26%	3	41%	13	5%
Cc1cc(C)c2oc(=O)cc(CN3CCN(c4ccccn4)CC3)c2c1	nt	nt	1	nt	nt	nt
Cn1c(O)c(/C=C2\C=NN=C2c2ccccc2)sc1=S	-28%	?	3	1%	0	-5%
COc1ccc(CCNC(=O)CN(c2ccc(C)cc2)S(=O)(=O)c2ccc(OC)cc2)cc1	?	23µM*	-2	nt	nt	nt
CCCc1nn2c(=O)cc(COC(=O)c3cccc(NC(=O)c4cccs4)c3)nc2s1	?	?	2	nt	nt	nt
Cc1nnc(NC(=O)c2cc(-c3ccc(Br)cc3)nc3ccccc23)s1	nt	nt	7	nt	nt	nt
COc1ccc(/C(O)=C/c2nc3ccc(C(=O)NCCc4cccc(C)c4)cc3[nH]c2=O)cc1OC	2.9µM*	2.3µM*	-4	-10%	67	?
C/C=C/C=C/C(=O)Nc1cccc(C2=NOC3(C2)C[C@H](C(N)=O)N(C(=O)CC(c2ccccc2)c2ccccc2)C3)c1 (stereo partly specified)	nt	nt	nt	?	nt	19%
CN1C(=O)c2ccccc2Sc2ccc(NC(=O)N3CCOCC3)cc21	1%	?	1	?	13	2%
c1ccc2c(NC3C4CC5CC(C4)CC3C5)nc(N3CCCCC3)nc2c1 (stereo unspecified)	nt	nt	-3	nt	nt	nt
O=C(CN1CCN(C(=O)c2cc(-c3ccccc3Cl)n[nH]2)CC1)N1CCCCC1	nt	nt	0	nt	nt	nt
Oc1ccc(C[C@H]2CNC(=S)N2CC2CCCN2C[C@H](Cc2ccccc2)N2C[C@H](Cc3ccc(O)cc3)N(CCc3ccccc3)C2=S)cc1 (stereo partly specified)	23µM*	23µM*	-15	nt	?	nt
COc1cc(Cc2cc(OC)c(O)c(OC)c2)cc(OC)c1O	16µM*	21µM*	10	nt	-1	nt
COc1ccc(CCNC(=O)/C=C/c2cc(OC)c(OC)c(OC)c2)cc1OC	-28%	?	4	6%	0	-2%
Cc1ccc(C(=O)Nc2nnc(-c3ccco3)o2)cc1	23µM*	23µM*	4	?	-4	?
